This is part of a sample that, as a whole, favours compounds with a hit. Of some 83,000 tested, about 20% had one in any assay.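 A percent growth of 40 corresponds to 60% growth inhibition; 0 means no net growth; -100 means all cells died. Active threshold: below 10.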 Activity calls are given as the source filed them.

This assay relates to 786-0 renal. In words: NCI-60 one-dose screen, 48 h (100 = growth as untreated, 0 = no growth, -100 = all killed). The settings on record: 10 µM unless noted.
`CO[C@H](C(=O)O)[C@@H]1Cc2cc3cc(OC4CC(OC5CC(O)C(O)C(C)O5)C(O)C(C)O4)c(C)c(O)c3c(O)c2C(=O)[C@H]1OC1CC(OC2CC(OC3CC(C)(O)C(O)C(C)O3)C(O)C(C)O2)C(O)C(C)O1` (some centres not stated): the growth was 10.3% (inactive).
As for `O=C(Nc1ccc(Cl)cc1)Nc1nccs1`, the figure is 56.8% (inactive).
The value for `CCn1cnc2c(Nc3cccc(Cl)c3)nc(N[C@@H]3CCCC[C@@H]3N)nc21` was 1.83% (active); that for `C[C@]12CC[C@H]3[C@@H](CC4SC(N)=NC45C/C(=N/NC(N)=O)CC[C@]35C)[C@@H]1CCC2=O` (some centres not stated) was -9.65% (active); that for `Fc1ccc(N2COOC3(OOC2)C2CC4CC(C2)CC3C4)cc1` was 12.6% (inactive).
The value for `C[C@@]1(CCCCCCCCCc2ccc(O)cc2)C[C@]2(C)OC(=O)C[C@@H]2OO1` was 80.2% (inactive); that for `[Cl][Hg][n]1c(-c2ccco2)nc2ccccc21` was 107% (inactive); that for `CN1C(=O)N[C@H]2[C@@H]3NC(=O)c4ccc(Br)n4[C@@H]3C[C@]21O` was -19.3% (active).
Regarding `C=CC[PH+](c1ccccc1)c1ccccc1.C=CC[PH+](c1ccccc1)c1ccccc1.[Cl][Pt][Cl]`, the growth was 49.7% (inactive).
As for `CC[C@H](C)[C@H](NC(=O)C12CC(NC(C)=O)(C1)C2)C(=O)N(C)[C@H](C[C@@H](OC(C)=O)c1nc(C(=O)N[C@@H](Cc2ccccc2)C[C@H](C)C(=O)OC)cs1)C(C)C`, the figure is 16% (inactive); as for `O=C1C=C(N2C3C4CCC(C4)C32)C(=O)C=C1c1ccccc1` (configuration not stated), 102% (inactive).
In the case of `CCn1c2ccccc2c2cc(C(=O)c3cccc4c3CCCN4)ccc21`, the growth was 99% (inactive).
The value for `Nc1cc2nc3ccccc3nc2cc1N` was 102% (inactive); that for `CCOC(=O)C(Cc1ccc(N(CCCl)CCCl)cc1)NC(=O)C(CC(C)C)NC(C)=O` (configuration not stated) was 9.46% (active); that for `COC(=O)CCc1c[nH]c2ccc(N(CCCl)CCCl)cc12` was 24.8% (inactive).
As for `Clc1cccc(Cl)c1Cl`, the figure is 96.1% (inactive).
As for `COc1cc([N+](=O)[O-])c2nc(C)ccc2c1[N+](=O)[O-]`, the figure is 105% (inactive); as for `O=C(CC1(O)C(=O)N(Cc2ccccc2)c2ccc(F)cc21)c1ccc(C(=O)NCC2CCC3(CC2)OOC2(CCCCC2)OO3)cc1` (configuration not stated), -67% (active); as for `O=C(CCl)c1ccc([N+](=O)[O-])o1`, -28.7% (active).
`C[S+]1C=Cc2ccccc2C1c1ccc(Cl)cc1` (configuration not stated): the growth was 111% (inactive).
Turning to `COC(=O)[C@@H](C)C[C@H](Cc1ccc2ccccc2c1)NC(=O)c1csc([C@@H](C[C@H](C(C)C)N(C)C(=O)[C@@H](NC(=O)[C@H]2CCCCN2C)C(C)C)OC(C)=O)n1`, the growth was 26.5% (inactive).
As for `O=P(N1CC1)(N1CC1)N1CCc2ccccc21`, the figure is 106% (inactive); as for `O=C1Nc2ccccc2C2c3cccn3-c3ccccc3CN12` (configuration not stated), 66.3% (inactive).
The value for `COC(=O)[C@@]1(O)C[C@H]2O[C@]1(C)n1c3ccccc3c3c4c(c5c6ccccc6n2c5c31)C(=O)NC4` was -89.5% (active); that for `NC(=S)c1cn(C2OC(CO)C(O)C2O)c2ncnc(N)c12` (configuration not stated) was -15.9% (active); that for `CC[C@H](C)[C@H](NC(=O)c1cccn1C)C(=O)N(C)[C@H](C[C@@H](OC(C)=O)c1nc(C(=O)N[C@@H](Cc2ccccc2)C[C@H](C)C(=O)OC)cs1)C(C)C` was 12.7% (inactive).
The value for `OCc1ccc2c(c1)OCO2` was 104% (inactive); that for `C[n+]1c(/C=C/c2ccc(N(CCCl)CCCl)cc2)sc2ccccc21` was 50.3% (inactive); that for `ClCCN(CCCl)Cc1ccc(Nc2ccnc3cc(Cl)ccc23)cc1` was 8.84% (active).
With `Fc1ccc2c(c1)c(-c1nc(-c3c[nH]c4ncccc34)cs1)cn2CCN1CCOCC1`, the growth was 71.6% (inactive).
The value for `COc1cc2c(=O)n(C3CCCCCCC3)c3c4cc[nH]c4ncc3c2cc1OC` was 31.2% (inactive); that for `Cn1cc(-c2csc(-c3cn(CCN4CCOCC4)c4ccc(F)cc34)n2)c2cccnc21` was 56.3% (inactive).
Turning to `O=C(CC1(O)C(=O)Nc2ccc(Br)cc21)c1ccc(C(=O)NCC2CCC3(CC2)OOC2(CCCCC2)OO3)cc1` (configuration not stated), the growth is -7.61% (active).
The value for `COc1cc(/C=N/C2=C(C#N)C(c3ccco3)c3c(c4cc(C)ccc4oc3=O)O2)cc(OC)c1OC` (configuration not stated) was 92.5% (inactive); that for `CC1(C)N=C(N)N=C(N)N1c1ccc(CCCCc2ccc(Cl)c(S(=O)(=O)F)c2)c(Cl)c1` was -20.2% (active).
Regarding `CC12CCC3C(CCC4Cc5[nH]c6ccccc6c5CC43C)C1CCC2O` (configuration not stated), the growth was 33.5% (inactive).
The value for `COC(=O)[C@@H](C)C[C@H](Cc1ccccc1)NC(=O)c1csc([C@@H](C[C@H](C(C)C)N(C)C(=O)[C@@H](NC(=O)[C@H]2CCCCN2C)C(C(F)(F)F)C(F)(F)F)OC(C)=O)n1` was -5.39% (active).

The values above are taken from PubChem BioAssay (NCI).
